# Shown are actives, neighbours in structure and some others; about 1.9% of the full set was active somewhere.
# S1P3 antag = S1P3 (human) receptor antagonism; actives 0.27% (n = 170,000); CHO S1P3 NFAT-BLA reporter, FRET fluorescence, antagonist mode; inhibition, % at 4.98 µM; AID 485; Q99500;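 active means inhibition above the plate cutoff, the mean inhibition of test wells on that plate plus 3 SD, cut at about 28% in these data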;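 further: cells challenged with S1P at its EC80 of 0.8 µM; blue over green emission ratio from cleaved BLA substrate after 4 h stimulation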
# S1P4 agonist = activates the human S1P4 receptor; O95977; actives 0.35% (n = 220,000); S1P4-expressing cell line, agonist reporter assay; activation, % at 4.98 µM; in the data active means activation above about 11%
# Target sequence (O95977 whole entry, looked up): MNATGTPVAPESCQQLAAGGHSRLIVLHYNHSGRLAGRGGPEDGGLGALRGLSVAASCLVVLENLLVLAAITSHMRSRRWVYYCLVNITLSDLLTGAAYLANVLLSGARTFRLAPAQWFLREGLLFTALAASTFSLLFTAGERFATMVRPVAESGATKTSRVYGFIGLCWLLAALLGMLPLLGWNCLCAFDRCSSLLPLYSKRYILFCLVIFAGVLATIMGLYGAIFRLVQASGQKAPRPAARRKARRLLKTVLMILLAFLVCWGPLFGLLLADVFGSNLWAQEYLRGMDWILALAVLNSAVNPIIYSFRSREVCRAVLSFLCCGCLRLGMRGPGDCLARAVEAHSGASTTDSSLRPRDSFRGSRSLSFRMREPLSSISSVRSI
# EP2 mod = EP2 receptor (human) modulation. P43116. actives 0.83% (n = 260,000). induction, % at 25 µM. EP2-expressing cells, cAMP HTRF FRET, PGE2 co-stimulation;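 active means compounds whose cAMP rise, as percent of the full-agonist control response, exceeds 60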;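 further: rat C6 glioma line stably carrying human EP2 under a CMV promoter; the protocol text gives 20 µM as final concentration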
# S1P4 antag = blocks the human S1P4 receptor; inhibition, % at 4.98 µM; actives 0.26% (n = 220,000); S1P4-expressing cells, antagonist mode, reporter read-out; O95977; in the data active means inhibition above about 29%
# EP2 antag = blocks the human prostaglandin E2 receptor EP2; P43116; actives 0.52% (n = 260,000); C6 glioma cells expressing human EP2, cAMP TR-FRET; cells stimulated with saturating PGE2; inhibition, % at 25 µM;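 active means percent inhibition above 40 after rounding to a whole number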;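 further: rat C6 glioma host cells with rolipram phosphodiesterase inhibitor present; the protocol text gives 20 µM as final concentration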
# Numbers stand for hits; – = inactive; · = no result given.
SMILES,S1P3 antag,S1P4 agonist,EP2 mod,S1P4 antag,EP2 antag
COc1ccc(C)cc1NC(=O)CSc1nc2c(C)c(C)ccc2cc1C,·,·,–,·,–
COc1cccc(-n2c(SCC(=O)N3CCOCC3)nnc2-c2c[nH]c3ccccc23)c1,53,–,–,–,–
Cc1ccc2c(c1)C=CC(C)N2C(=O)c1ccccc1 (centres undefined),·,–,64,–,–
OC(c1ccccc1)(c1ccc(F)cc1)C(c1ccccc1)N1CCOCC1 (centres undefined),·,–,61,–,–
COCCOC(=O)c1[nH]c2c(c1C)C(=O)CC(c1ccco1)C2 (centres undefined),–,–,–,–,–
COc1ccc(C(=O)[C@H](Br)[C@H](Br)C(=O)O)cc1,·,·,–,·,41.5
O=C(/C(=C/O)N=Nc1ccccc1)c1ccncc1,·,–,–,–,–
c1ccc(CN2COc3c(ccc4c5c(ccc34)CN(Cc3ccccc3)CO5)C2)cc1,·,·,–,·,41.6
COc1ccc2[nH]c(=O)c(CN(C(=O)Nc3ccc(Cl)cc3)C3CCCC3)cc2c1,·,·,–,·,–
CCCS(=O)(=O)N1CCN(C(=O)c2cc(OC)cc(OC)c2)CC1,94.6,–,–,–,–
CC1=CC(C)(C)n2c(O)c(N=N)c3c(C)c(C)cc1c32,–,–,76,–,–
Cc1ccc[n+](CC(=O)/C=C2\N(C)c3ccccc3C2(C)C)c1,–,–,–,–,–
CN(C)c1ncc(S(=O)(=O)c2ccccc2)c(-c2ccc(Cl)cc2Cl)n1,·,–,65,–,·
O=C1C(Cl)=C(Nc2ccc(S(=O)(=O)Nc3ccccn3)cc2)C(=O)c2ccccc21,·,·,–,·,107
O=[N+]([O-])c1ccc(NN=C2c3ccccc3Cc3ccccc32)c([N+](=O)[O-])c1,·,·,–,·,44.2
COc1ccc(C(=O)Nc2sc(C(=O)N3CCCCC3)c(C)c2C#N)cc1OC,·,·,–,·,–
CCN1CCN(C(=O)c2cc(-c3ccc(C)cc3)on2)CC1,·,·,–,·,–
Cn1cccc1/C=C1\Cc2ccccc2C1=O,–,–,–,–,–
Oc1cc(-n2cccn2)c(O)cc1-n1cccn1,–,–,–,–,114.4
CCOc1cc(CN(Cc2cccnc2)C2CC(C)(C)NC(C)(C)C2)ccc1OC,·,·,–,·,–
O=C(Cc1ccccc1)Nc1cc(Cl)ccc1Sc1ccccc1,–,–,–,–,–
COC(=O)Cn1nc(C)n2c(cc3ccsc32)c1=O,·,·,–,·,–
Cc1cc(Nc2cccc(Cl)c2)n2ncnc2n1,–,–,–,–,–
O=C1c2ccccc2NC(c2ccc(Cl)cc2Cl)N1Cc1ccccc1 (centres undefined),·,–,61,–,–
CCOC(=O)c1c(C)c(C)n(Cc2cccc(OC)c2OC)c1C,–,–,–,–,–
SMILES,S1P3 antag,S1P4 agonist,EP2 mod,S1P4 antag,EP2 antag
O=C(Sc1cccc2cccnc12)N1CCOCC1,·,·,–,·,–
Cc1ccc(C)c2[nH]c(=O)c(C(c3nnnn3CCc3ccccc3)N3CCCCC3)cc12 (centres undefined),·,·,85,·,–
CCN(Cc1ccccc1)C(c1cc2cc(C)c(C)cc2[nH]c1=O)c1nnnn1C1CCCCC1 (centres undefined),·,·,–,·,–
CCN(c1ccccc1)S(=O)(=O)c1ccc(F)cc1C,–,–,62.5,–,–
O=S1(=O)c2ccccc2N=NN1Cc1cc(Cl)cc(Cl)c1,·,–,–,–,–
C[C@H](Cn1nnc2ccccc21)NC(=O)c1n[nH]c(=O)c2ccccc12,·,·,–,·,–
CC(/C=N/NC(=O)Cn1nnc(N)n1)=C\c1ccc(C(C)C)cc1,–,–,89,–,–
CN1CCN(CCC(=O)N2c3ccccc3Sc3ccc(Cl)cc32)CC1,·,–,–,–,–
N#CSC1CS(=O)(=O)C=C1Cl (centres undefined),·,·,–,·,133
CC12c3ccccc3C(c3ccccc31)C1C(=O)N(c3cccnc3)C(=O)C12 (centres undefined),–,–,–,–,–
Cc1cccc2nc(C(C)C)c(NC3CCCC3)n12,·,·,–,·,–
O=C(Nc1nnc(-c2ccc(Cl)s2)o1)C1CC1,–,–,–,–,–
CCCCOC(=O)CSCC(=O)N1N=C(c2cccs2)CC1c1ccc(F)cc1 (centres undefined),–,–,–,–,50.0
CCOC(=O)CSc1nnc2c3ccccc3nc(Cc3ccccc3)n12,·,·,65,·,–
CCOc1nc(SCCOc2ccc(C)cc2)nc(N(C)C)n1,·,–,–,–,–
O=C1c2ccccc2N[C@H](c2cc(Cl)cc(Cl)c2O)N1CCc1ccccn1,·,·,–,·,55
CCC(=O)NC(=S)Nc1ccccc1C(=O)NC1CCCCC1,–,–,–,–,–
COc1ccc(-c2cc([C@H](O)[C@@H]3CCCCN3)c3ccccc3n2)cc1,·,·,–,·,50
COc1cc(C2NC(=O)C(C#N)=C(S)N2c2ccccc2C)ccc1OC(C)C (centres undefined),·,·,–,·,–
CCC1CN(C)C2Cc3c([nH]c4ccccc34)C(=O)CC1C2C(=O)OC (centres undefined),–,–,–,–,–
CCc1cc2ccc(OC)cc2nc1SCC(=O)Nc1c(C)cccc1C,·,·,63.8,·,–
CSc1ccc(NC(=O)C(C)n2nc(-c3cc(C)oc3C)cc(N)c2=O)cc1 (centres undefined),·,·,–,·,–
Cn1cccc1-c1nc2ccc(NC(=O)c3cccs3)cc2[nH]1,–,–,–,–,48
Nc1ccn([C@H]2O[C@H](CO)[C@@H]3[O][Sn]([c]4ccccc4)([c]4ccccc4)[O][C@@H]32)c(=O)n1,·,·,–,·,42
CN1CCN(CC(=O)N2c3ccccc3Sc3cc4ccccc4cc32)CC1,·,·,–,·,45
SMILES,S1P3 antag,S1P4 agonist,EP2 mod,S1P4 antag,EP2 antag
CC[n+]1c(/C=C2/Sc3ccc(OC)cc3N2C)ccc2cc(OC)ccc21,·,·,–,·,123.2
CCc1cc2ccc(OC)cc2nc1SCC(=O)NCCc1ccc(OC)c(OC)c1,·,·,74.3,·,–
Cc1cccc(Nc2nc(N)c([N+](=O)[O-])c(NCc3ccco3)n2)c1,–,–,62,–,–
Cc1cccc2cc(C#N)c(NC3CCCCC3)nc12,·,·,78,·,–
COCCCn1c(SCC(=O)Nc2ccc(OC)cc2OC)nnc1-c1ccncc1,·,·,–,·,–
COc1ccnc(Cn2nc3c(C)cc4c(C)cc(C)cc4n3c2=O)c1OC,·,·,–,·,·
Cc1ccc2[nH]c(=O)c(CN(CCO)C(=O)Nc3ccccc3Cl)cc2c1,·,·,–,·,–
Cc1nc(Sc2ccccc2)c(C#N)c(C)c1[N+](=O)[O-],–,–,61,–,–
O=C(COC(=O)c1ccc([N+](=O)[O-])o1)Nc1cccc(S(=O)(=O)N2CCCCC2)c1,–,–,–,–,–
CCN(CC)CCN(Cc1cc2c(C)cc(C)cc2[nH]c1=O)C(=O)Nc1ccccc1Cl,·,·,–,·,–

# Screening results (PubChem)
